Consider 75 compounds from the supplement of paper PMC11018630.

Structures can show the parent of a compound that is named as a salt. ± gives the standard deviation of the averaged measurements. Whole data set: some 1,100 compounds, median “day of extracellular matrix detachment from plate” near 16, cut for the lowest 2% near 10. Many of the other results were omitted from the sample, so the lowest values are more common in it than they were.

The assay concerns RDEB dermal fibroblasts EB71. Description: day of extracellular matrix detachment from plate (days); higher = delayed detachment (less fibrotic matrix). The conditions noted are these: compound concentration: 10 uM.
Take `O=c1ccc2ccc(OCCCCN3CCN(c4cccc5sccc45)CC3)cc2[nH]1` [Brexpiprazole]: the “day of extracellular matrix detachment from plate” value (from here on “day”) was 17.

Consider `CC(C)[C@H](N)C(=O)OCCOCn1cnc2c(=O)nc(N)[nH]c21` [Valaciclovir HCl], for which the “day” value is 15.7 ± 6.3.

`OCCOc1ccc(/C(=C(/CCCl)c2ccccc2)c2ccccc2)cc1` [Ospemifene]: the “day” value stood at 13.

On to `Cc1ccc(C(=O)C(C)CN2CCCCC2)cc1` (stereo not given) [Tolperisone HCl], for which the “day” value was 13.

Regarding `CCCCN1CCCCC1C(=O)Nc1c(C)cccc1C` (stereo not given) [Bupivacaine HCl], the “day” value was determined as 19.3 ± 6.3.

For `CO[C@H]1C[C@@H]2CC[C@@H](C)[C@@](O)(O2)C(=O)C(=O)N2CCCC[C@H]2C(=O)O[C@H]([C@H](C)C[C@@H]2CC[C@@H](OCCO)[C@H](OC)C2)CC(=O)[C@H](C)/C=C(\C)[C@@H](O)[C@@H](OC)C(=O)[C@H](C)C[C@H](C)/C=C/C=C/C=C/1C` [Everolimus (RAD001)], the “day” value worked out at 25.

On to `CC[C@H]1[C@@H](O)[C@@H]2[C@H](CC[C@]3(C)[C@@H]([C@H](C)CCC(=O)O)CC[C@@H]23)[C@@]2(C)CC[C@@H](O)C[C@@H]12` [Obeticholic Acid], for which the “day” value was 16.3 ± 1.1.

Take `C#C[C@]1(O)CC[C@H]2[C@@H]3CCC4=CCCC[C@@H]4[C@H]3C(=C)C[C@@]21CC` [Desogestrel]: the “day” value worked out at 17.

As for `Cc1cc(C#N)cc(C)c1Oc1nc(Nc2ccc(C#N)cc2)nc(N)c1Br` [Etravirine (TMC125)], the “day” value is 18.

As to `CC1(C)CCC(C)(C)c2cc(NC(=O)c3ccc(C(=O)O)cc3)ccc21` [Tamibarotene], the “day” value amounted to 19.

Consider `C=C(c1ccc(C(=O)O)cc1)c1cc2c(cc1C)C(C)(C)CCC2(C)C` [Bexarotene], for which the “day” value was 9.

Consider `Cc1ccc([C@@H]2O[C@H](CO)[C@@H](O)[C@H](O)[C@H]2O)cc1Cc1ccc(-c2ccc(F)cc2)s1` [Canagliflozin], for which the “day” value was 18.

Turning to `Oc1cc(O)c(Cl)cn1` [Gimeracil], the “day” value amounted to 12.

As to `O=C(O)c1cc(/N=N/c2ccc(O)c(C(=O)O)c2)ccc1O` [Olsalazine Sodium], the “day” value amounted to 17.3 ± 2.9.

Take `CC(C)NC[C@H](O)COc1ccc(CCOCC2CC2)cc1` [Levobetaxolol HCl]: the “day” value was found to be 16 ± 3.5.

Take `C[C@]12CC[C@H](O)CC1=CC[C@@H]1[C@@H]2CC[C@]2(C)C(n3cnc4ccccc43)=CC[C@@H]12` [Galeterone]: the “day” value was 20 ± 1.7.

As to `CCOC(=O)CC(=O)N1CCSC1COc1ccccc1OC` (stereo not given) [Moguisteine], the “day” value turned out to be 15.3 ± 2.3.

Regarding `Clc1ccc2c(c1)CCc1cccnc1C2=C1CCNCC1` [Desloratadine], the “day” value stood at 28.

With `NC(=O)C(c1ccccc1)(c1ccccc1)[C@@H]1CCN(CCc2ccc3c(c2)CCO3)C1` [Darifenacin HBr], the “day” value was determined as 23.2 ± 7.2.

On to `CC(C)/N=c1\cc2n(-c3ccc(Cl)cc3)c3ccccc3nc-2cc1Nc1ccc(Cl)cc1` [Clofazimine], for which the “day” value was 13.

As for `C[C@@H]1O[C@@H](OC[C@H]2O[C@@H](Oc3c(-c4ccc(O)c(O)c4)oc4cc(O)cc(O)c4c3=O)[C@H](O)[C@@H](O)[C@@H]2O)[C@H](O)[C@H](O)[C@H]1O` [Rutin], the “day” value amounted to 18.3 ± 8.1.

Regarding `CNC[C@H](O)[C@@H](O)[C@H](O)[C@H](O)CO` [Meglumine], the “day” value was 12.

In the case of `OCCOCCN1CCN(C(c2ccccc2)c2ccc(Cl)cc2)CC1` (stereo not given) [Hydroxyzine 2HCl], the “day” value was 18.

For `Cc1cccc(CN2CCN(C(c3ccccc3)c3ccc(Cl)cc3)CC2)c1` (stereo not given) [Meclizine 2HCl], the “day” value was 12.

Take `O=C(O)COCCN1CCN(C(c2ccccc2)c2ccc(Cl)cc2)CC1` (stereo not given) [Cetirizine DiHCl]: the “day” value came out at 10.3 ± 1.1.

As for `C#C[C@]1(O)CC[C@H]2[C@@H]3CCC4=CC(=O)CC[C@@H]4[C@H]3C(=C)C[C@@]21CC` [Etonogestrel], the “day” value stood at 20.

For the compound `CC(C)Oc1ccc(-c2nc(-c3cccc4c3CC[C@@H]4NCCO)no2)cc1C#N` [Ozanimod (RPC1063)], the “day” value was determined as 16.3 ± 1.1.

As for `Cc1cccc(Nc2ccncc2S(=O)(=O)NC(=O)NC(C)C)c1` [Torsemide], the “day” value was found to be 15.7 ± 6.3.

Regarding `CN1CCN2c3ncccc3Cc3ccccc3C2C1` (stereo not given) [Mirtazapine], the “day” value worked out at 12.

For `NC1=NCC2c3ccccc3Cc3ccccc3N12` (stereo not given) [Epinastine HCl], the “day” value turned out to be 13.

Take `CN1CCN2c3ccccc3Cc3ccccc3C2C1` (stereo not given) [Mianserin HCl]: the “day” value was found to be 9.67 ± 1.1.

Turning to `C=C[C@]1(C)C[C@@H](OC(=O)CSC(C)(C)CNC(=O)[C@H](N)C(C)C)[C@]2(C)[C@H](C)CC[C@]3(CCC(=O)[C@H]32)[C@@H](C)[C@@H]1O` [Valnemulin HCl], the “day” value is 19.

For `C[C@]12CC[C@@H]3c4ccc(O)cc4CC[C@H]3[C@@H]1CC[C@@H]2OC(=O)CCC1CCCC1` [Estradiol Cypionate], the “day” value was 13.

Take `C[C@@H]1COC(Nc2ccc3ncnc(Nc4ccc(OCc5nccs5)c(Cl)c4)c3c2)=N1` [Varlitinib]: the “day” value was 31.

Consider `C[C@H](CCC(=O)O)[C@H]1CC[C@H]2[C@@H]3[C@@H](O)C[C@@H]4C[C@H](O)CC[C@]4(C)[C@H]3CC[C@]12C` [Ursodiol], for which the “day” value turned out to be 10.3 ± 1.1.

As to `C[C@H](CCC(=O)O)[C@H]1CC[C@H]2[C@@H]3CC[C@@H]4C[C@H](O)CC[C@]4(C)[C@H]3CC[C@]12C` [Lithocholic acid], the “day” value is 15.3 ± 2.3.

For `C[C@H](CCC(=O)O)[C@H]1CC[C@H]2[C@@H]3[C@H](O)C[C@@H]4C[C@H](O)CC[C@]4(C)[C@H]3CC[C@]12C` [Chenodeoxycholic Acid], the “day” value was 15.7 ± 6.3.

With `CO[C@H]1/C=C/O[C@@]2(C)Oc3c(C)c(O)c4c(O)c(c(/C=N/N5CCN(C6CCCC6)CC5)c(O)c4c3C2=O)NC(=O)/C(C)=C\C=C\[C@H](C)[C@H](O)[C@@H](C)[C@@H](O)[C@@H](C)[C@H](OC(C)=O)[C@@H]1C` [Rifapentine], the “day” value is 12.

`C[C@@H]1CC(=O)NN=C1c1ccc(NN=C(C#N)C#N)cc1` [Levosimendan]: the “day” value was 19.3 ± 6.3.

Regarding `CC[C@@H](CO)NCCN[C@@H](CC)CO` [Ethambutol HCl], the “day” value is 15.3 ± 2.3.

In the case of `Cc1c(C)c2c(c(C)c1O)CC[C@@](C)(CCC[C@H](C)CCC[C@H](C)CCCC(C)C)O2` [Vitamin E], the “day” value amounted to 17.3 ± 2.5.

On to `CCOc1ccccc1OC(c1ccccc1)C1CNCCO1` (stereo not given) [Reboxetine mesylate], for which the “day” value was 18.

With `N[C@@H](CC(=O)N1CCn2c(nnc2C(F)(F)F)C1)Cc1cc(F)c(F)cc1F` [Sitagliptin phosphate monohydrate], the “day” value is 18.

Take `C#C[C@]1(O)CC[C@H]2[C@@H]3CCc4cc(OC)ccc4[C@H]3CC[C@@]21C` [Mestranol]: the “day” value was found to be 10 ± 1.7.

In the case of `C#C[C@]1(O)CC[C@H]2[C@@H]3CCC4=CC(=O)CC[C@@H]4[C@H]3CC[C@@]21C` [Norethindrone], the “day” value came out at 19.

Consider `C#C[C@]1(O)CC[C@H]2[C@@H]3CCc4cc(O)ccc4[C@H]3CC[C@@]21C` [Ethinyl Estradiol], for which the “day” value was found to be 14.

In the case of `CCC(C)(C)c1ccc(CC(C)CN2C[C@@H](C)O[C@@H](C)C2)cc1` (stereo not given in full) [Amorolfine HCl], the “day” value was 12.

For the compound `Cc1cc(/C=C/C#N)cc(C)c1Nc1ccnc(Nc2ccc(C#N)cc2)n1` [Rilpivirine], the “day” value is 27.

As to `O[C@H]1[C@H](O)[C@@H](O)[C@H](O)[C@@H](O)[C@H]1O` [i-Inositol], the “day” value amounted to 13.

Turning to `CS(=O)(=O)c1ccc(C(=O)Nc2ccc(Cl)c(-c3ccccn3)c2)c(Cl)c1` [Vismodegib (GDC-0449)], the “day” value turned out to be 14.3 ± 1.1.

For `COc1cccc(-c2ccc(NC(=O)C3=C(C(=O)O)CCC3)c(F)c2)c1` [Vidofludimus], the “day” value amounted to 16.3 ± 1.1.

Regarding `CCOc1cc([C@@H](CS(C)(=O)=O)N2C(=O)c3cccc(NC(C)=O)c3C2=O)ccc1OC`, the “day” value is 12.7 ± 2.9.

As for `O=C1CC[C@@H](C(=O)N2CSC[C@H]2C(=O)O)N1` [Pidotimod], the “day” value was 15.3 ± 2.3.

For the compound `CNC[C@H](O)c1ccc(O)c(O)c1` [Epinephrine HCl], the “day” value came out at 16.3 ± 4.

With `CC(C)NCC(O)c1ccc(O)c(O)c1` (stereo not given) [Isoprenaline HCl], the “day” value came out at 11 ± 1.7.

`CNC[C@H](O)c1cccc(O)c1` [Phenylephrine HCl]: the “day” value stood at 12.

For the compound `CNC[C@@H](O)c1ccc(O)c(O)c1` [L-Adrenaline], the “day” value was determined as 10 ± 1.7.

Take `CC(C)(C)NCC(O)c1ccc(O)c(CO)c1` (stereo not given) [Salbutamol Sulfate]: the “day” value amounted to 19.

As to `CNC[C@H](O)c1ccc(O)c(O)c1` [Epinephrine Bitartrate], the “day” value is 9.

With `NC[C@H](O)c1ccc(O)c(O)c1` [Noradrenaline bitartrate monohydrate], the “day” value came out at 16.7 ± 2.3.

Consider `O=C(/C=C/C=C/c1ccc2c(c1)OCO2)N1CCCCC1` [Piperine], for which the “day” value was 11 ± 1.7.

With `Cc1ccsc1C(=CCCN1CCC[C@@H](C(=O)O)C1)c1sccc1C` [Tiagabine hydrochloride], the “day” value was found to be 17.2 ± 2.

For `Cc1ccsc1C(=CCCN1CCC[C@@H](C(=O)O)C1)c1sccc1C` [Tiagabine], the “day” value was 17.

As to `Cc1c(-c2ccnn2C)cc(C(=O)NCc2ccc(S(C)(=O)=O)cn2)c(=O)n1-c1cccc(C(F)(F)F)c1` [Alvelestat (AZD9668)], the “day” value came out at 13.7 ± 1.1.

With `CCCNS(=O)(=O)Nc1ncnc(OCCOc2ncc(Br)cn2)c1-c1ccc(Br)cc1` [Macitentan], the “day” value was 9.67 ± 1.1.

In the case of `O=C(O)c1cc(=O)c2ccccc2o1` [Chromocarb], the “day” value was 13.

With `OCC(O)CN1CCN(c2ccccc2)CC1` (stereo not given) [Dropropizine], the “day” value is 15.

Consider `C=C1CC[C@H](O)C/C1=C/C=C1\CCC[C@]2(C)[C@@H]([C@H](C)/C=C/[C@H](C)C(C)C)CC[C@@H]12` [Vitamin D2], for which the “day” value is 18.

As for `CC(=O)/N=c1/sc(S(N)(=O)=O)nn1C` [Methazolamide], the “day” value was found to be 18.

As to `O=C1C(O)=C([C@H]2CC[C@H](c3ccc(Cl)cc3)CC2)C(=O)c2ccccc21` [Atovaquone], the “day” value was found to be 18.

In the case of `CC[C@H](Nc1ncnc2[nH]cnc12)c1nc2cccc(F)c2c(=O)n1-c1ccccc1` [CAL-101 (Idelalisib, GS-1101)], the “day” value is 22.3 ± 1.1.

On to `O=C([O-])C(O)[C@H](O)[C@@H](O)[C@H](O)[C@H](O)CO.O=C([O-])C(O)[C@H](O)[C@@H](O)[C@H](O)[C@H](O)CO.[Ca+2]` (stereo not given in full) [Calcium Gluceptate], for which the “day” value came to 18.

In the case of `S=c1[nH]cnc2nc[nH]c12` [Mercaptopurine (6-MP)], the “day” value was determined as 15 ± 1.7.

Take `O=c1[nH]c(=O)n([C@H]2C[C@H](O)[C@@H](CO)O2)cc1I` [Idoxuridine]: the “day” value was 23.

As for `COc1cc(OC)c(C(=O)CCCN2CCCC2)c(OC)c1` [Buflomedil HCl], the “day” value is 20 ± 1.7.
